{"source": "PubChem BioAssay (EPA / NIEHS)", "note": "Inconclusive results are not listed. Calls of active or inactive are those of the source. How the source made its calls: active means hit-call score of the fitted dose curve at least 0.9, where 1 is the maximum; inconclusive means response in the unintended direction; inactive means score below 0.9."}
{"test": "CCTE_Shafer_MEA_dev_AB: CCTE's Alamar Blue Assay for Cytotoxicity in the Neural Network Formation Assay, Shafer Lab (AID 2284083);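 further: twelve days of exposure from plating with re-dosing on DIV 5 and 9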", "method": "CCTE_Shafer_MEA_dev assay is conducted using Axion Biosystems 48 well microelectrode array (MEA) plates and Maestro recording system. Each well of the MEA plate contains a grid of 16 microelectrodes embedded in the culture surface. Electrically active cells, such as neurons, can be cultured over the electrodes, and electrical activity in these cells can be recorded extracellularly. The spontaneous firing of neurons is captured from each electrode on a microsecond timescale providing both temporally and spatially precise data. […] The CCTE_Shafer_MEA_dev assay uses primary cultures of rat cortical neurons. Recordings are made on days post-plating 5, 7, 9 and 12. As these cultures mature over time, neural networks develop functional activity and form cohesive networks in which electrical activity can be highly coordinated. CCTE_Shafer_MEA_dev_AB is 1 of 19 assay components of the CCTE_Shafer_MEA_dev assay. It measures the resazurin reduction using fluorescence.Data from the assay component CCTE_Shafer_MEA_dev_AB was analyzed into 1 assay endpoint. This assay endpoint, CCTE_Shafer_MEA_dev_AB, was analyzed in the positive analysis fitting direction relative to DMSO as the negative control and baseline of activity. Using a type of viability reporter, loss-of-signal activity can be used to understand cell viability.\nOn the day prior to culture, each well was coated thoroughly with 150 uL of 0.05% polyethyleneimine (PEI, Sigma Cat P3143) in 50 mM HEPES (Sigma Cat H7523) at a pH of 8. The plate was incubated at 37C for one hour. PEI was rinsed out with 500 uL of sterile water three times. Plates were stored at 4C until the day of culture. This culture was plated at a seeding density of 1.5 x 10^5 cells/well on a 48-well MEA plate, prepared as described above. Cells were administered via a 25 uL media/laminin ([…]; Sigma Cat L2020-1MG) drop directly onto the microelectrode array, as adding the cells with the laminin results in better attachment than pre-coating with laminin. After 2 hours, an additional 475 uL of cortical media was added and the cells returned to the incubator. Exposure starts at day 0 of plating and is continued over twelve days of network development until the experiment is terminated. Cells are fed with fresh medium on DIV 5 and 9, following the recordings on those days. The entire volume of media in the well is exchanged and any vehicle or compound treatment is renewed. Complete details are found in OP-NHEERL/ISTD/SBB/TJS/2015-03-r0 (available on request, email shafer.tim@epa.gov). Measurement of the electrical activity is non-invasive, and recordings can be made from the same plate over multiple different days of the culture. In cortical neurons, this allows for the measurement of extracellular action potentials over the period during which networks form in the MEA plate."}
{"smiles": "O=C(O)C(F)(F)C(F)(F)C(F)(F)C(F)(F)C(F)(F)C(F)(F)C(F)(F)C(F)(F)C(F)(F)C(F)F", "outcome": "inactive"}
{"smiles": "OCC(F)(F)C(F)(F)C(F)(F)C(F)F", "outcome": "inactive"}
{"smiles": "OCC(F)(F)C(F)(F)C(F)(F)F", "outcome": "inactive"}
{"smiles": "OC[C@@H](O)[C@@H](O)[C@H](O)[C@@H](O)CO", "outcome": "inactive"}
{"smiles": "N=C(N)C(F)(F)C(F)(F)C(F)(F)C(F)(F)C(F)(F)C(F)(F)C(F)(F)F", "AC50": "23.9 µM (active)"}
{"smiles": "CC(C)(C)C(=O)CC(=O)C(F)(F)C(F)(F)C(F)(F)F", "AC50": "23.9 µM (active)"}
{"smiles": "O=P(O)(O)OCCC(F)(F)C(F)(F)C(F)(F)C(F)(F)C(F)(F)C(F)(F)F", "AC50": "24.7 µM (active)"}
{"smiles": "CC(CCl)OP(=O)(OC(C)CCl)OC(C)CCl", "note": "(stereo unspecified)", "outcome": "inactive"}
{"smiles": "FC(F)(F)C(F)(F)C(F)(F)C(F)(F)C(F)(F)CCI", "AC50": "23.9 µM (active)"}
{"smiles": "C=CC(=O)OCC(F)(F)C(F)(F)C(F)(F)C(F)(F)COC(=O)C=C", "AC50": "4.78 µM (active)"}
{"smiles": "OCC(F)(F)C(F)(F)C(F)(F)C(F)(F)C(F)(F)C(F)F", "outcome": "inactive"}
